How the values were obtained:
Test in all cases: PBM binding z-score (relative to random genomic background probes); higher = stronger binding; sequences stand for … in GC…GCGATTGACAGCGTAGAATGAAGG
[1] = test system: RARb homodimer (NR concentration 270 nM)
How it was run: (§1)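 Each nuclear receptor dimer, without ligand, was incubated for 1 h on custom Agilent 4×180K protein-binding microarrays. Binding was detected with antibodies against each partner (one per run), and scanned fluorescence was regression-normalized. The binding z-scores are referenced to random human genomic background probes.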

[2] = test system: RARg:RXRa (NR concentration 270 nM, RXRa partner concentration 90 nM)
How it was run: as §1

[3] = test system: RARg homodimer (NR concentration 270 nM)
How it was run: as §1

[4] = test system: RXRa DBDmut IVT, anti-RXR (DBD mutation: RXRa K156A/R161A, NR concentration 90 nM)
How it was run: as §1

[5] = test system: RXRa homodimer (NR concentration 180 nM)
How it was run: as §1

[6] = test system: THRa:RXRa (NR concentration 90 nM, RXRa partner concentration 90 nM)
How it was run: as §1

[7] = test system: THRa homodimer (NR concentration 90 nM)
How it was run: as §1

[8] = test system: VDR homodimer (NR concentration 270 nM)
How it was run: as §1

Row | Sequence | PBM binding z-score [1] | PBM binding z-score [2] | PBM binding z-score [3] | PBM binding z-score [4] | PBM binding z-score [5] | PBM binding z-score [6] | PBM binding z-score [7] | PBM binding z-score [8]
1 | AATACAGGGTCACTAGGCCAAAGTAGGTACGAAT | 3.62 | 5.16 | 4.42 | 2.71 | 5.98 | 3.48 | 1.09 | 2.19
2 | CCAGACAGGTGAGAAGGTAACTCCGCCTCGATTA | 0.57 | 0.45 | 0.417 | -0.0199 | 0.0477 | 0.0136 | 0.252 | -0.0348
3 | GCTTGTAGACCAAGGTTAAGAAAGACTAAGCTAA | 0.241 | 0.214 | 0.239 | -0.149 | 0.485 | 0.969 | -0.368 | -0.0799
4 | CCTACTGGGCCAAAAAGGTCCTTGATGCCGATAA | 0.795 | -0.28 | -0.148 | -0.722 | -0.259 | -0.265 | -0.242 | -0.393
5 | CCGACTGGGGCAAACGTTACCATACTCAGTACGA | 0.0694 | 0.309 | 0.456 | 0.618 | 0.251 | -0.227 | -0.206 | -0.371
6 | CTCGACAGGTCGGTTGAGGTGAGTATACGGATAA | 0.715 | 0.769 | 0.825 | -0.127 | 0.289 | 4.41 | 1.11 | 0.012
7 | AGAACGAGGGCAATGAGTCGATAGCACGGGTGGC | 0.763 | 1.02 | 1.4 | 1.75 | 0.683 | 0.527 | -0.542 | 1.17
8 | GATACAGGGTCAAGGCCAGGGTACGCGTATTGAT | 3.96 | 5.8 | 4.85 | 2.61 | 5.97 | 3.95 | 1.51 | 2.65
9 | ACTAGTTGGTCAGCTAAGGTCACACACAATTCGG | 4.54 | 4.33 | 4.53 | 1.25 | 4.2 | 5.21 | 5.38 | 2.63
10 | CCTAGTTGGTCAAGGTCACACACGCTATAGGTAC | 4.21 | 4.84 | 4.85 | 2.36 | 5 | 4.11 | 4.42 | 4.32
11 | TCGAGTAGGTTACCAATGGGGCTTTCAGCTTTCT | 0.0343 | 0.0207 | 0.23 | 0.35 | 0.16 | -0.122 | -0.536 | -0.784
12 | GGAACGATGGCAAAGTTGATAGCATCTGTCGACG | -0.537 | -0.206 | 0.0205 | -0.199 | -0.104 | -0.533 | -1.03 | -0.827
13 | CCGAGTAGGATATGGGGCATTCAGGCAACGGTGA | 0.223 | -0.15 | 0.00405 | -0.637 | 0.133 | 0.16 | 0.0622 | -0.318
14 | AGTATGAGGTTATTAAGATCAGGGAATTGCGGTC | 1.18 | 1.27 | 1.09 | 2.07 | 1.53 | 2.27 | 1.05 | 1.41
15 | CCTATTTGGTCAGGAGGTCACACACCGGATATGA | 4.24 | 5.12 | 4.67 | 1.25 | 5.03 | 3.54 | 2.66 | 2.61
16 | AGAACGAGGGCACGCTCAGTTGATAGCAGAGTAG | 1.02 | 1.9 | 2.25 | 1.94 | 1.28 | 1.82 | -0.0296 | 0.752
17 | CTCGATAGGTCGTGCTCAGGTGAGTATACCAAAC | 1.07 | 2.26 | 1.2 | 0.506 | 1.29 | 2.86 | 0.582 | 0.0382
18 | ACAGACAGGTGATAAAGGTAACTCAGGCTATCAT | 0.459 | 0.384 | 0.498 | -0.109 | 0.225 | 1.15 | -0.0543 | -0.632
19 | TCTAGGTGGTCAAAGGTCACACACTCGAAATGCG | 5.07 | 7.33 | 6.07 | 1.85 | 8.65 | 4.41 | 1.74 | 2.4
20 | CCGAGTAGGTGATGGGGCATTCAGGCAACGGTGA | 0.69 | 0.024 | -0.0731 | -0.961 | 0.074 | 0.211 | -0.0233 | -0.306
21 | CAAACTAGGTCAAGGGCAAAGTCGGTTTGTGCCA | 4.17 | 3.94 | 4.68 | 2.01 | 3.06 | 3.27 | 1.43 | 1.79
22 | CTCGAAAGGTCGGTTGAGGTGGGTATACGGATAA | 1.83 | 2.28 | 2.25 | 0.695 | 1.86 | 4.1 | 0.422 | 1.06
23 | TCATCTAGGTAAAAGGTGAAAGTCGGTGTGGTAA | 2.04 | 1.82 | 0.925 | 1.24 | 2.84 | 1.99 | 0.446 | 0.293
24 | CCTACTGGGCCCAAGGTCATTGATTCCAATGCTC | 3.52 | 2.64 | 2.42 | 0.382 | 2.82 | 3.22 | 2.76 | 2.48
25 | TCTACTAGTTGATTAGGGCAACCGAAACAGCGGA | 0.379 | 0.164 | 0.225 | 0.346 | 0.0714 | 0.604 | -0.104 | -0.302
26 | ACCTCTAGGTAAAGTTCAGTGAAAGATCGATAGA | 2.27 | 1.59 | 2.19 | 1.47 | 0.983 | 0.866 | -0.127 | 1.51
27 | TCTATTAGTTGATTAGGGTAACCGAAACAGCGGA | 0.423 | 0.525 | 0.53 | 1.03 | 0.666 | 1.61 | 0.861 | 0.517
28 | ATATGTAGGTTAGCTGGGGTCATTCGGACTAGGC | 3.59 | 4.28 | 2.86 | 2.17 | 5.36 | 5.12 | 3.5 | 5.38

— the supplement of paper PMC6555819
